The values below come from PubChem BioAssay (NCATS).

Inconclusive results are not listed. The source made the active and inactive calls. The call rests on the fitted dose curve; in most records, active means well fitted inhibition curve with a large enough effect; inconclusive means small, poorly fitted or top-dose-only effect; inactive means no such curve, though single readings can be large or run the other way.
Potency means the concentration at half of the fitted maximal effect.

This assay is described as follows: qHTS to identify inhibitors of the type 1 interferon - major histocompatibility complex class I in skeletal muscle: primary screen against the NCATS Mechanism Interrogation Plate v5.0 (MIPE) Libary (AID 1347411). Further: nearly all actives have a fitted effect of over 65% in size.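 On activity change, negative = inhibition: plate controls were vehicle for no effect and reference inhibitor for full effect.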 The note with it: iHSKM cells + IFN-b, HiBiT-tagged MHC-I luminescence, 24 h; series mostly up to 45.8 µM; activity change, negative = inhibition: at the top concentration. The procedure, abridged:
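Cells were genome-edited human myoblasts carrying a HiBit tag on endogenous HLA-B. They were treated with IFN-beta (4.0 ng/ml) and titrated compounds (top 46 uM) for 24 hrs before lytic HiBiT detection.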
`CCn1c(N)c(C(=O)NC)c(=O)c2ccc(C#CC(C)(O)COC)nc21` (stereo not given): the “activity change, negative = inhibition” value is -38.4% (inactive).

On to `COc1ccccc1C(=O)Nc1cc2c(cc1N1CCCC1)n(C)c(=O)n2C`, for which the “activity change, negative = inhibition” value is -16.2% (inactive).

As for `Cn1cc(-c2cnn3c(N)c(Br)c(C4CCCNC4)nc23)cn1` (stereo not given), the “activity change, negative = inhibition” value was -70.8% (inactive).

For the compound `CS(=O)(=O)c1ccc(Oc2cc(F)cc(C#N)c2)c2c1[C@H](O)C(F)(F)C2`, the “activity change, negative = inhibition” value was -7.56% (inactive).

As to `FC(F)(F)c1ccc(/C=C/c2nc(COc3ccc(CCCCn4ccnn4)cc3)co2)cc1`, the “activity change, negative = inhibition” value is -19.1% (inactive).

For `COC1CCN(C(=O)c2cc(Cc3n[nH]c(=O)c4ccccc34)ccc2F)CC1`, the “activity change, negative = inhibition” value was -11.3% (inactive).

For `O=C([C@@H](Cc1cccc(C(F)(F)F)c1)NS(=O)(=O)c1cc(F)c2c(c1)CCNC2)N1CCCC1`, the “activity change, negative = inhibition” value was -11.7% (inactive).

For the compound `NC(=O)c1ccccc1Nc1ccnc(Nc2cccc(O)c2)n1`, the Potency was 4.66 µM (active).

On to `COC(C)(C)CCn1nc(Nc2c(C)cccc2C)c2cnc(Nc3ccc(OCCN4CCCC4)c(F)c3)nc21`, for which the Potency is 11.7 µM (active).

Turning to `C[C@@H]1COCCN1c1cc(=O)n2c(n1)N(Cc1cncc(Cl)c1)[C@H](C(F)(F)F)CC2`, the “activity change, negative = inhibition” value is -6.81% (inactive).

With `CC(C)(CNC(=O)c1cccc(-c2noc(C(F)(F)F)n2)c1)c1coc(-c2ccccc2)n1`, the “activity change, negative = inhibition” value is -17.4% (inactive).

For `CCNC1(C(N)=O)CCN(c2ncnc3c2nc(-c2ccccc2Cl)n3-c2ccc(Cl)cc2)CC1`, the “activity change, negative = inhibition” value was -96.7% (inactive).

Regarding `CN(C)N(C)C(=O)[C@@]1(Cc2ccccc2)CCCN(C(=O)[C@@H](Cc2c[nH]c3ccccc23)NC(=O)C(C)(C)N)C1`, the “activity change, negative = inhibition” value was 5.14% (inactive).

In the case of `CN1CCN(C2CCN(C(=O)Nc3cc(Oc4ccc(NC(=O)C5(C(=O)Nc6ccc(F)cc6)CC5)c(F)c4)ccn3)CC2)CC1`, the Potency is 20.8 µM (active).

Take `Cc1cccc(CC(=O)N2CCc3c2ccc(-c2cn(C)c4ncnc(N)c24)c3F)n1`: the “activity change, negative = inhibition” value was -45.7% (inactive).

For `O=C1Nc2nc(-c3c(O)cccc3OCC3CC3)cc([C@@H]3CCCNC3)c2CO1`, the Potency is 3.7 µM (active).

With `Cc1[nH]c(/C=C2\C(=O)Nc3ccc(F)cc32)c(C)c1C(=O)NCCN1CCCC1`, the Potency was 10.2 µM (active).

For the compound `NCCOc1cc(C(=O)Nc2cc(OCCN)c3ccccc3n2)nc(C(=O)Nc2cc(OCCN)c3ccccc3n2)c1`, the “activity change, negative = inhibition” value is -29.7% (inactive).

`COc1cc2c(cc1OCCCN1CCCC1)N=C(N)C21CCC1`: the “activity change, negative = inhibition” value is -19.1% (inactive).

For the compound `O=C(NCC(=O)N1CCCC1)Nc1ccc2cnccc2c1`, the “activity change, negative = inhibition” value was -1.05% (inactive).

For the compound `Cc1cnc(-c2ccccc2C(C)C)nc1NCc1ccc(-n2ccnn2)cc1`, the “activity change, negative = inhibition” value is -20.6% (inactive).

For `CN1CCN(c2ccc(-c3cccc(CN4CCOCC4)c3)cc2NC(=O)c2c[nH]c(=O)cc2C(F)(F)F)CC1`, the “activity change, negative = inhibition” value is 42.4% (inactive).

As for `Cn1cc(-c2ccc3c(c2)CCN3C(=O)Cc2cccc(C(F)(F)F)c2)c2c(N)ncnc21`, the “activity change, negative = inhibition” value is -55.7% (inactive).

`CCN(c1cc(-c2ccc(CN3CCOCC3)cc2)cc(C(=O)NCc2c(C)cc(C)[nH]c2=O)c1C)C1CCOCC1`: the “activity change, negative = inhibition” value was -69.9% (inactive).

For `O=C(N[C@H]1CCC[C@H](CO)C1)C1CCN(c2nc3cc(Cl)c(-c4ccc(Cl)cc4)cc3o2)CC1`, the “activity change, negative = inhibition” value is -15.4% (inactive).

Turning to `O=C(Nc1cccnc1)c1cc(-c2ccnc(F)c2)ccc1OCc1ccccc1`, the “activity change, negative = inhibition” value was -23.7% (inactive).

`Cc1c(NC(=O)c2cc3c(s2)CCCC3)cccc1-c1cn(C)c(=O)c(Nc2ccc(C3C(=O)N(C)CCN3C)cc2)n1` (stereo not given): the “activity change, negative = inhibition” value is -16.6% (inactive).

As for `Cc1nnc(C[C@@H]2C=C(c3ccc(Cl)cc3)c3ccccc3-n3c(C)nnc32)o1`, the “activity change, negative = inhibition” value is -34.9% (inactive).

As for `C[C@@H](c1ccc2nccn2c1)n1nnc2ncc(-c3cnn(C)c3)nc21`, the “activity change, negative = inhibition” value was -29.5% (inactive).

Consider `COC(=O)Nc1cc(Nc2cc(NC3CC3)c3ncc(C#N)n3n2)c(Cl)c(N2CCN(C)CC2)c1`, for which the Potency is 4.66 µM (active).
